Compounds with a hit are over-represented: about 6.9% of the library has one in this group of screens.
HCV NS3h FP = hepatitis C NS3 helicase inhibition, primary screen; NS3h Cy5-dT15 DNA binding, fluorescence polarization; inhibition, % at 100 µM; 1.6% of 16,000 active;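 active means inhibition above the average over every tested compound plus 3 SD, cut at about 40% in these data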
Cy5 interf NS3h = Cy5 fluorescence interference, HCV helicase counter-screen. Cy5-dT15 DNA with NS3h; actives lie on both sides; signal over control mean, under 1 quenches. fluorescence interference ratio at 100 µM. 6% of 16,000 active. AID 720488;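 active means compound fluorescence over control fluorescence at most 0.8, a quencher, or at least a set upper limit, an enhancer; inactive means ratio between 0.8 and the set upper limit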
Starred values were filed as active, the others as inactive.

SMILES	HCV NS3h FP	Cy5 interf NS3h
O=C(Nc1c(C(=O)Nc2cccc(Cl)c2)cnn1-c1ccccc1)c1ccccc1Cl	11	1.2
CC(=O)c1ccc(N2C(=O)c3c(Cl)c(Cl)c(Cl)c(Cl)c3C2=O)cc1	9	0.7*
COc1ccc(OCCCOc2ccc(Cl)c(C)c2)cc1	8	0.95
COc1cc(OC)c(/C=C2\C(=O)NC(=O)N(c3cccc(C)c3)C2=O)cc1Br	-1	1
Cc1cc(C)cc(N2C(=O)NC(=O)/C(=C\c3ccc(N(C)C)cc3)C2=O)c1	27	1.1
O=C(N/N=C\C=C\c1ccccc1)/C(=C\c1cccs1)NC(=O)c1ccccc1	17	1
O=S(=O)(Nc1ccc(O)cc1)c1ccc(F)cc1	1	1
Cc1c(Cl)cccc1NC(=O)/C(C#N)=C/c1ccc(C(=O)O)cc1	10	1.1
COc1ccc(CNC(=O)c2cnn3c2NC(c2ccco2)CC3C(F)(F)F)cc1 (stereo not given)	14	0.75*
COc1cc(N(C)C)c([N+](=O)[O-])cc1C(=O)N1CCCC(O)C1 (stereo not given)	-1	0.99
CCOC(=O)c1ccc(N2NC(=O)/C(=C/c3cc(Br)ccc3O)C2=O)cc1	-14	0.69*
O=C(NCCO)C1COc2ccccc2O1 (stereo not given)	1	0.94
O=C(O)CCCCCN1C(=O)C(=O)C(=C(O)c2ccc(F)cc2)C1c1ccc(Cl)cc1 (stereo not given)	-1	1
CCC(=O)Nc1nc(C)c(-c2csc(Nc3cc(C)ccn3)n2)s1	14	0.98
Cc1ccc(C(=O)Nc2ccc3oc(-c4ccc(F)cc4Cl)nc3c2)cc1[N+](=O)[O-]	6	0.74*
CCN1C(=O)/C(=C2\SC(=S)N(NC(=O)c3ccccc3Cl)C2=O)c2ccccc21	11	1
C#Cc1cccc(N2C(=O)c3ccc(C(=O)O)cc3C2=O)c1	12	0.98
O=C(Nc1cccc(Cl)c1)Nc1nnc(COc2ccc(Br)cc2)s1	-2	1.1
O=C(/C=C\c1ccccc1)Nc1ccc2c3c(cccc13)CC2	23	0.73*
CCOc1ccc(NC(=O)CSc2nnc(-c3ccc(OC)cc3)o2)cc1	20	0.74*
CCOc1cc(C2C(C(=O)OC)=C(C)N(C)C(C)=C2C(=O)OC)ccc1OC(C)=O	8	0.93
Cc1cccc(NC(=O)/C(C#N)=C\c2cc(C)n(-c3ccc(C)c([N+](=O)[O-])c3)c2C)c1	14	1
CCOc1ccc(S(=O)(=O)N(CC(=O)Nc2cccc(Cl)c2C)c2ccc(C)cc2)cc1	16	1.1
CC(O)c1cccc(NC(=O)c2cnn3c2NC(c2ccco2)CC3C(F)(F)F)c1 (stereo not given)	17	0.49*
O=[N+]([O-])c1cccc(-c2ccc(CO)o2)c1	-3	0.95
SMILES	HCV NS3h FP	Cy5 interf NS3h
Cc1cc(Nc2ccccc2)n(C(=O)c2ccc([N+](=O)[O-])cc2)n1	10	0.74*
CC(=O)C1=C(O)C(=O)N(CCN(C)C)C1c1ccc([N+](=O)[O-])cc1 (stereo not given)	8	0.91
COc1ccc(OC)c(N(CC(=O)Nc2ccccc2Cl)S(C)(=O)=O)c1	1	1.1
COc1cc(/C=C2\SC(=S)NC2=O)cc(Br)c1OC	2	0.97
O=C1C(Cl)=C(Nc2ccccc2F)C(=O)N1c1ccc(Cl)cc1	1	1
O=C(NC(c1ccccc1)c1ccccc1)C(=O)c1c[nH]c2ccccc12	15	0.66*
O=C(c1cc2n(n1)C(C(F)(F)F)CC(c1ccc(Cl)cc1)N2)N1CCN(c2ccccc2)CC1 (stereo not given)	24	0.93
N/C(=N/OC(=O)c1cccc(Br)c1)c1ccncc1	8	0.89
N#Cc1c(-c2cc(Br)cs2)c2c(=O)[nH]c(=O)[nH]c2[nH]c1=O	4	1.2*
COc1ccc(N(CC(=O)Nc2ccc(C)c(C)c2)S(C)(=O)=O)cc1	10	1.2*
CCOC(=O)N1CCN(C(=O)c2ccc(I)cc2)CC1	4	1
Cc1ccc(NC(=S)NC(=O)/C=C/c2ccccc2)cc1NC(=O)c1ccccc1	-6	1
O=C(CC1S/C(=N/N=C\c2ccccc2)NC1=O)Nc1ccccc1F (stereo not given)	-8	1.2*
CC(=O)Nc1nc(C)c(-c2csc(Nc3ncccn3)n2)s1	-17	0.51*
CC(C)NC(=O)c1ccc(I)cc1	6	1.2
COc1cc(/C=N\n2cnnc2)c([N+](=O)[O-])cc1OCCC(C)C	-2	1.1
O=C(c1nn2c(c1Cl)NC(c1cccs1)CC2C(F)(F)F)N1CCOCC1 (stereo not given)	1	0.67*
CCN(CC)C(=O)/C(=C/c1cccc([N+](=O)[O-])c1)NC(=O)c1ccc(C)cc1	5	1
COc1ccc(N(CC(=O)Nc2ccc(Br)cc2)S(=O)(=O)c2ccccc2)cc1Cl	-5	1.1
CCOc1cc(/C=C2/SC(=S)N(C)C2=O)ccc1OCc1ccccc1Cl	12	1.2*
Cc1cc(NC(=O)c2ccccc2I)ccc1-c1cc2ccccc2oc1=O	14	1
C=CCN1C(=O)/C(=C\c2ccc(C=O)cc2)SC1=S	10	1.1
CCOC(=O)C1=C(C)N=c2s/c(=C\c3ccc([N+](=O)[O-])o3)c(=O)n2C1c1ccc(C)cc1 (stereo not given)	13	0.75*
CCOc1cc(C=O)cc(I)c1OCc1ccccc1Cl	9	0.64*
CCOc1ccc(C2=C/C(=C/c3ccc(OC)cc3)C(=O)O2)cc1	9	1
SMILES	HCV NS3h FP	Cy5 interf NS3h
COC(=O)c1cc(C(=O)N2CC(C)OC(C)C2)cc([N+](=O)[O-])c1 (stereo not given)	0	1.1
CCc1ccc(OCC(=O)Nc2ccc(-c3nc4ccccc4s3)c(O)c2)cc1	1	1.1
CCOc1ccc(N2C(=O)NC(=O)/C(=C\c3cc(C)n(-c4cccnc4)c3C)C2=O)cc1	6	1
COC(=O)c1cc(N2C(=O)C3C4C=CC(C5CC45)C3C2=O)ccc1Cl (stereo not given)	8	0.69*
O=C(Nc1ccc(C(F)(F)F)cc1)c1ccc2c(c1)C(=O)N(CC1CCCO1)C2=O (stereo not given)	5	1
CC1CN(C(=O)c2cc([N+](=O)[O-])cc([N+](=O)[O-])c2N)CC(C)O1 (stereo not given)	2	1.2
COc1ccc(CN2CCN(S(C)(=O)=O)CC2)c(OC)c1	0	0.69*
COc1ccc(C(=O)Nc2ccc(Cl)cc2C)cc1OC	9	0.78*
COc1ccc(/C=C2/C(=O)N(c3ccccc3)N=C2c2ccccc2)c(OC)c1	-3	0.96
CCCc1cc(=O)n2[nH]c(-c3ccc(C)cc3)c(C)c2n1	3	0.93
CN(C)c1ccc(NC2=NS(=O)(=O)c3ccccc32)cc1	0	0.95
O=C(C1=C(O)C(=O)N(c2ncc(S(=O)(=O)c3ccc([N+](=O)[O-])cc3)s2)C1c1ccc(F)cc1)c1ccco1 (stereo not given)	11	0.79*
CCOC(=O)C1=C(C)N=c2s/c(=C\c3ccc([N+](=O)[O-])o3)c(=O)n2C1c1ccccc1Cl (stereo not given)	19	0.71*
CCOc1ccc(NC(=O)c2ccc(N3C(=O)c4cccnc4C3=O)cc2)cc1	-24	0.91
O=P(O)(O)CP(=O)(c1ccccc1)c1ccccc1	7	0.76*
CCC(=O)Nc1ccc(NC(=S)NC(=O)c2ccco2)cc1	-1	1
O=C(O/N=C\c1ccc([N+](=O)[O-])o1)c1ccccc1Br	10	1
Cc1c(Cl)c([N+](=O)[O-])nn1CC(=O)Nc1cc(C(F)(F)F)ccc1Cl	1	0.62*

From PubChem
